For 20 compounds, growth inhibition, inhibition and outcome results are on record in PubChem BioAssay.

A short description of test [1]: antimalarial activity against Dd2 strain (AID 2302;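 active = growth inhibition above 50% at the single 2 µM test dose, taken to imply half-maximal potency below 2 µM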;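 also: 0% = DMSO untreated growth and 100% = chloroquine plus artemisinin killed control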). The note with it: P. falciparum Dd2 in RBCs, LDH growth readout, 72 h; at 2 µM; active compounds read high.
The nature of test [2]: HepG2 cytotoxicity, primary screen, cytotoxicity control for P. falciparum antimalarial project, cell-based, ATP luminescence (AID 2303;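 active = inhibition above 50%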;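 also: 0% = DMSO wells and 100% = digitonin-killed cells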). The note with it: HepG2 viability, 24-48 h, at 10 µM, active compounds read high.
Test [3] concerns the target L-lactate dehydrogenase (Plasmodium falciparum (isolate CDC / Honduras)) (UniProt Q27743). The test can be described thus: PfLDH activity inhibition – cell lysate, 3D7 strain, counter-screen for P. falciparum growth inhibition project (AID 2304).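 Also: 0% = vehicle and 100% = reference inhibitor.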 The following applies: P. falciparum 3D7 crude extract, LDH APAD/NBT absorbance; at 2 µM; active compounds read high.
Test [4] is described as follows: inhibition of 3D7 malaria parasite growth – strain 3D7 (AID 2306).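 Also: 0% = DMSO wells and 100% = chloroquine plus artemisinin control wells.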 The note with it: P. falciparum 3D7 erythrocytic growth, LDH absorbance, 72 h; at 2 µM; active compounds read high.
The target in test [5] is Calcium-dependent protein kinase 1 (Plasmodium falciparum (isolate 3D7)) (UniProt P62344). The test can be described thus: PfCDPK1 kinase inhibitors, biochemical, TCAMS library (AID 1159585; cut-off not given, nearly all actives have IC50 up to about 0.98 µM;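 also: inhibitors leave more ATP so luminescence rises with inhibition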). The following applies: recombinant PfCDPK1, Kinase-Glo ATP depletion luminescence. (In general: Kinase-Glo reads ATP consumption through a luciferase reaction.)
Sequence of Calcium-dependent protein kinase 1 (Plasmodium falciparum (isolate 3D7)) (P62344 whole entry, looked up): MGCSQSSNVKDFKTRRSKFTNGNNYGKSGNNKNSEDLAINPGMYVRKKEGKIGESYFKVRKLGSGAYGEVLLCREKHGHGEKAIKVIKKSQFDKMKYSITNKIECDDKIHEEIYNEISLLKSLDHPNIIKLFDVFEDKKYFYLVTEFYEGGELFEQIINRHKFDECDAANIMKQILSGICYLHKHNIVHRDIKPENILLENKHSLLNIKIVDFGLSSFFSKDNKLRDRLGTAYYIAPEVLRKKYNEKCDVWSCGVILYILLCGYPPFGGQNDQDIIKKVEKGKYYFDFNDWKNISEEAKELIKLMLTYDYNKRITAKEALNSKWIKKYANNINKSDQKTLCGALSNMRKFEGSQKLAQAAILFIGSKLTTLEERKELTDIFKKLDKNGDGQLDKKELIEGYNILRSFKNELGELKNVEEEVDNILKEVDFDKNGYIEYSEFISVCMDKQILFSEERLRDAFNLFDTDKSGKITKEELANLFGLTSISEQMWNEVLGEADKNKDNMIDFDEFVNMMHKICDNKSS
In test [6] the target is Plasmodium falciparum protein kinase 6 (PK6, PF3D7_1337100) (UniProt Q8IDW1). The test can be described thus: PfPK6 kinase inhibitors, biochemical, TCAMS library (AID 1159586). The following applies: recombinant PfPK6, Kinase-Glo ATP depletion luminescence.
Sequence of Plasmodium falciparum protein kinase 6 (PK6, PF3D7_1337100) (Q8IDW1 1-305): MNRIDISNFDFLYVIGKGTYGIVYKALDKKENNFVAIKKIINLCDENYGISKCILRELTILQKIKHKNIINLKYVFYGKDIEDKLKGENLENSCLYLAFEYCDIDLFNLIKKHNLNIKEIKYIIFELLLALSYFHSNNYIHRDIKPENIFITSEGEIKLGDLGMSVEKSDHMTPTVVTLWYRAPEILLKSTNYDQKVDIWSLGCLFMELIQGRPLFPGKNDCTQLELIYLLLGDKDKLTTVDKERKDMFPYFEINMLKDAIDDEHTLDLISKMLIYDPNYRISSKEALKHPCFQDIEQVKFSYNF
Test [7] addresses Protein kinase 7 (PK7), Plasmodium falciparum 3D7 (PF3D7_0213400) (UniProt Q7YTF7). The test can be described thus: inhibition of Plasmodium PK7 catalytic activity – biochemical, TCAMS antimalarial set, Kinase-Glo luminescence (AID 1159587). The note with it: recombinant PfPK7, Kinase-Glo ATP depletion luminescence.
In test [8] the target is Calcium-dependent protein kinase 4 (Plasmodium falciparum (isolate 3D7)) (UniProt Q8IBS5). The test can be described thus: PfCDPK4 kinase inhibitors, biochemical, TCAMS library (AID 1159588; cut-off not given, nearly all actives have IC50 up to about 0.91 µM). The note with it: recombinant PfCDPK4, Kinase-Glo ATP depletion luminescence.
Sequence of Calcium-dependent protein kinase 4 (Plasmodium falciparum (isolate 3D7)) (Q8IBS5 whole entry, looked up): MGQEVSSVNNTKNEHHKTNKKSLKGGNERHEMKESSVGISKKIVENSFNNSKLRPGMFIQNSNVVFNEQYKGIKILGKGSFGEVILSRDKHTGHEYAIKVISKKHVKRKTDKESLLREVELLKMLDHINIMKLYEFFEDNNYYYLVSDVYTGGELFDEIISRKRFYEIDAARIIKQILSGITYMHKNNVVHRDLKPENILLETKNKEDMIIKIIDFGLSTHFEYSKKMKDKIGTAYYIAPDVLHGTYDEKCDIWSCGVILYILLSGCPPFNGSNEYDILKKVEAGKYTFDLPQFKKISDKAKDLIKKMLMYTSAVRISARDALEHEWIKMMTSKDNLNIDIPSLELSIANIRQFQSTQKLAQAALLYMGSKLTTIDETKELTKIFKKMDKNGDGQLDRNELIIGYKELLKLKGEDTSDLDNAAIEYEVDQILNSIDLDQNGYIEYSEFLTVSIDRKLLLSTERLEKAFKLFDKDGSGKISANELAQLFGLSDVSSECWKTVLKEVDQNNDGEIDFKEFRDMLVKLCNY

Molecules are shown by their SMILES. A number with no mark means an inactive call. For some of these results: Results with a measured potency or affinity are listed apart. Calls of active or inactive are those of the source. Unless noted, no rule for the calls is given here.

Sequence of Protein kinase 7 (PK7), Plasmodium falciparum 3D7 (PF3D7_0213400) (Q7YTF7 1-343): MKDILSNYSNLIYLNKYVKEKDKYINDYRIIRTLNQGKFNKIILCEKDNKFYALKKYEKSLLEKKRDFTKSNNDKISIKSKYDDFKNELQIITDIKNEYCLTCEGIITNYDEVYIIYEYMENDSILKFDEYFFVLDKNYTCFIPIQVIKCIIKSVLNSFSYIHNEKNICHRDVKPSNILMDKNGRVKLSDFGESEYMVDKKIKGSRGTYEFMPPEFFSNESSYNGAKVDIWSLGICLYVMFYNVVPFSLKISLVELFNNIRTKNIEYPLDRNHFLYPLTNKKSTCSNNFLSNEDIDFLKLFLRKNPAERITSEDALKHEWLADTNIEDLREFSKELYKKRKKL
Sequence of L-lactate dehydrogenase (Plasmodium falciparum (isolate CDC / Honduras)) (Q27743 whole entry, looked up): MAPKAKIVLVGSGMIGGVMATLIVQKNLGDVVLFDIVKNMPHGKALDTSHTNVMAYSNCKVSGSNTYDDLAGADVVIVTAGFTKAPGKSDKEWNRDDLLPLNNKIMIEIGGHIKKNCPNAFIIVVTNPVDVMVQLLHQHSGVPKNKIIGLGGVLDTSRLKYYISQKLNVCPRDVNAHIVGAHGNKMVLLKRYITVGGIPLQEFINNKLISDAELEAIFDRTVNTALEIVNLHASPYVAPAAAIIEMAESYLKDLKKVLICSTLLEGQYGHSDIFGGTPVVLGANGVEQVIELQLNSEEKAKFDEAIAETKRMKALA

As for `COc1c(C2CCN(CCCCNC(=O)c3ccc(-c4ccc(C(=O)C(F)(F)F)cc4)cc3)CC2)ccc2c1CCCC2`, the figures for the growth inhibition in test [1] and in test [4] were 33% and 81% (active), respectively. Also, the inhibition was 99% (active) in test [2] and -4% in test [3]. The outcome in test [5], in test [6], in test [7] and in test [8] was inactive.

In the case of `Fc1cc(Cl)ccc1Nc1ccnc2cc(-c3ccc(CN4CCNCC4)o3)ccc12`, the growth inhibition in test [1] was 99% (active); in test [4], 100% (active). In addition, the inhibition in test [2] is 16%; in test [3], 1%. For the same compound, the result in test [5], in test [6], in test [7] and in test [8] was inactive.

As for `Cc1nc(Nc2ccc(F)cc2)nc(N2CCc3cc(O)ccc3C2C)c1C` (stereo not given), the growth inhibition in test [1] was 97% (active); in test [4] it was 99% (active). The results for the inhibition in test [2] and in test [3] were -5% and -6%, respectively. Besides, the outcome in test [5], in test [6], in test [7] and in test [8] was inactive.

Consider `CCOC(=O)c1ccc(NC(=O)Nc2ccc(-c3ccc(-c4nc5c(C)cccc5[nH]4)s3)cc2)cc1`, for which the growth inhibition was 100% (active) in test [1] and 101% (active) in test [4]. Further, the inhibition in test [2] is 60% (active); in test [3], -4%. Moreover, the outcome in test [5], in test [6], in test [7] and in test [8] was inactive.

As to `COc1ccc(NC(=O)[C@H](CC(C)C)Nc2cc(C)nc(NCC3CCCCC3)n2)cc1`, the figures for the growth inhibition in test [1] and in test [4] were 92% (active) and 101% (active), respectively. Besides, the figures for the inhibition in test [2] and in test [3] were 7% and 2%, respectively. Moreover, the outcome in test [5], in test [6], in test [7] and in test [8] was inactive.

For the compound `CO/C(=C\C=C\c1cc2cc(Cl)c(Cl)cc2[nH]1)C(=O)NC1C[C@H]2CC[C@@H](C1)N2C` (stereo not given in full), the results for the growth inhibition in test [1] and in test [4] were 23% and 88% (active), respectively. Besides, the inhibition is 46% in test [2] and -4% in test [3]. Also, the result in test [5], in test [6], in test [7] and in test [8] was inactive.

Take `CCc1ccccc1N1CCN(CCCCNC(=O)c2ccc(NC(=O)c3ccc(Cl)cc3)cc2)CC1`: the results for the growth inhibition in test [1] and in test [4] were 4% and 96% (active), respectively. Further, the inhibition was 21% in test [2] and -4% in test [3]. For the same compound, the outcome in test [5], in test [6], in test [7] and in test [8] was inactive.

For the compound `c1cc(CNCC2CCCO2)cc(-c2ccc(-c3nc4ccccc4[nH]3)s2)c1` (stereo not given), the growth inhibition in test [1] was 30%; in test [4], 95% (active). Moreover, the inhibition is 8% in test [2] and -2% in test [3]. In addition, the outcome in test [5], in test [6], in test [7] and in test [8] was inactive.

Take `COc1ccc2nc(NC3=NC(c4ccccn4)(c4ccccn4)C(=O)N3C)[nH]c2c1`: the growth inhibition in test [1] is 98% (active); in test [4], 99% (active). Further, the inhibition is 65% (active) in test [2] and 1% in test [3]. The outcome in test [5], in test [6], in test [7] and in test [8] was inactive.

`NC(=O)c1ccc(C(=O)Nc2cccc(-c3csc(-c4nc5ccccc5[nH]4)c3)c2)cc1`: the growth inhibition in test [1] was 35%; in test [4], 100% (active). For the same compound, the inhibition in test [2] is 14%; in test [3], -4%. In addition, the result in test [5], in test [6], in test [7] and in test [8] was inactive.

With `O=C(NCCN1CCCCC1)c1ccc(CNC(=O)c2ccc(O)c(-c3ccc(Cl)c(Cl)c3)c2)cc1`, the growth inhibition is 68% (active) in test [1] and 93% (active) in test [4]. The inhibition in test [2] is 3%; in test [3] it was -8%. Moreover, the result in test [5], in test [6], in test [7] and in test [8] was inactive.

As for `Cc1cc(C)c(C(=O)Nc2ccc3nc(C)cc(N)c3c2)c(C)c1`, the growth inhibition in test [1] is 14%; in test [4], 84% (active). Also, the inhibition was 12% in test [2] and 4% in test [3]. Further, the outcome in test [5], in test [6], in test [7] and in test [8] was inactive.

In the case of `O=C(NCCCCN1CCN(c2cccc3c2OCCO3)CC1)c1ccc(NC(=O)c2cc(Cl)cc(Cl)c2)cc1`, the growth inhibition in test [1] is 89% (active); in test [4] it was 101% (active). Besides, the inhibition was 21% in test [2] and -3% in test [3]. In addition, the result in test [5], in test [6], in test [7] and in test [8] was inactive.

As for `FC(F)(F)c1cccc(-c2cc(NCCCn3ccnc3)nc(-c3ccncc3)n2)c1`, the growth inhibition was 100% (active) in test [1] and 101% (active) in test [4]. Further, the values for the inhibition in test [2] and in test [3] were 50% (active) and 5%, respectively. Moreover, the outcome in test [5], in test [6], in test [7] and in test [8] was inactive.

Regarding `O=S(=O)(NCCN1CCCC1)c1ccc(-c2ccc(CNCc3ccc(F)cc3)cc2)cc1`, the growth inhibition in test [1] is 44%; in test [4], 94% (active). The results for the inhibition in test [2] and in test [3] were 42% and 4%, respectively. In addition, the outcome in test [5], in test [6], in test [7] and in test [8] was inactive.

As to `C=CCOC(=O)N1CCC(CNCc2cccc(-c3cccc(-c4nc5ccc(F)cc5[nH]4)c3)c2)C1` (stereo not given), the growth inhibition in test [1] is 49%; in test [4], 102% (active). Besides, the values for the inhibition in test [2] and in test [3] were 20% and 0%, respectively. For the same compound, the result in test [5], in test [6], in test [7] and in test [8] was inactive.

In the case of `O=C(Nc1cccc(CN2CCCN(CC3CC3)CC2)c1)c1ccc(Cl)c(Cl)c1`, the growth inhibition was 5% in test [1] and 92% (active) in test [4]. The inhibition was 13% in test [2] and 4% in test [3]. For the same compound, the result in test [5], in test [6], in test [7] and in test [8] was inactive.

With `OC(CNCc1ccccc1OCc1ccccc1)c1cc(Br)cs1` (stereo not given), the values for the growth inhibition in test [1] and in test [4] were 88% (active) and 97% (active), respectively. In addition, the inhibition is 16% in test [2] and 5% in test [3]. Further, the outcome in test [5], in test [6], in test [7] and in test [8] was inactive.

As to `Cc1ccc(NC(=O)c2c(C)noc2-c2snnc2C)cc1`, the growth inhibition in test [1] was 71% (active); in test [4], 92% (active). Moreover, the values for the inhibition in test [2] and in test [3] were 1% and 3%, respectively. Besides, the result in test [5], in test [6], in test [7] and in test [8] was inactive.

In the case of `COc1cc2c(cc1S(=O)(=O)c1ccc(NC(=O)c3cccc(C(F)(F)F)c3)cc1)CCN(C)CC2`, the growth inhibition in test [1] is 25%; in test [4] it was 92% (active). For the same compound, the results for the inhibition in test [2] and in test [3] were 18% and 3%, respectively. The outcome in test [5], in test [6], in test [7] and in test [8] was inactive.

In general, inhibition refers to the drop in the measured response relative to a control, in per cent.
